Reference: PubChem BioAssay AID372 (MTDP, 2006)
The whole screen tested about 100,000 compounds, of which about 770 (0.77%) were called active. Rule as the data show it: active = inhibition above about 50%; inactive = the rest. The sample as a whole holds a higher share of actives than the screen did.

molecular target: Gag-Pol polyprotein (Human immunodeficiency virus type 1 group M subtype B (isolate HXB2)) (UniProt P04585); test: RNase H inhibition, HIV 1 Gag Pol polyprotein, FRET biochemical assay, screening (AID 372); conditions: HIV-1 RT RNase H, FRET RNA/DNA substrate fluorescence; at 10 µM; active compounds read high

SMILES	inhibition
O=C(N/N=C/c1ccc(/C=N/NC(=O)c2cccc([N+](=O)[O-])c2)cc1)c1cccc([N+](=O)[O-])c1	12% (inactive)
COc1cccc(OCCOC(=O)Nc2ccc(Cl)c(Cl)c2)c1	50% (active)
C=CCN1C(=O)/C(=C\c2ccc(-c3ccc([N+](=O)[O-])cc3)o2)SC1=S	4% (inactive)
COC(=O)C(=Cc1cc(Br)c(OCc2ccc([N+](=O)[O-])cc2)c(OC)c1)C(=O)OC	12% (inactive)
COc1ccccc1/C=C/C(=O)c1c(-c2ccccc2)c2cc(C)ccc2[nH]c1=O	59% (active)
CCC(C)c1ccc(NC(=O)Cc2ccccc2OC)cc1 (stereo not given)	52% (active)
COc1cccc(OCCOc2ccccc2/C=C2/SC(=S)NC2=O)c1	22% (inactive)
O=C(N/N=C/c1ccncc1)c1cccc(I)c1	0% (inactive)
CCOc1c(Br)cc(/C=C2N=C(/C=C/c3ccccc3)OC/2=O)cc1OC	9% (inactive)
O=C1NC(=O)N(c2cccc(F)c2)C(=O)/C1=C/c1cccn1-c1ccc(Br)cc1	54% (active)
CCOC(=O)c1ccc(NC(=O)Cc2ccc(Br)cc2)cc1	3% (inactive)
O=C(NC(=S)Nc1cccc(-c2nc3ncccc3o2)c1)c1cccc(Cl)c1	23% (inactive)
CC1=NN(c2nc(-c3ccc(F)cc3)cs2)C(=O)/C1=C\c1ccc(O)cc1	45% (inactive)
CC1(C)CC(=O)c2cc(C(=O)NCc3ccccc3)c(=O)n(-c3ccccc3)c2C1	15% (inactive)
O=[N+]([O-])c1ccc(C=Nc2ccc(F)cc2)s1	21% (inactive)
COc1ccc(C(=O)NC(=S)Nc2ccc3oc(-c4ccccc4Cl)nc3c2)cc1Cl	53% (active)
NC(=O)c1c(N)sc2c1CCCCCCCCCC2	28% (inactive)
O=C(Cc1ccc(Cl)cc1)Nc1cccc(-c2nc3cc(Cl)cc(Cl)c3o2)c1	2% (inactive)
CCOC(=O)C1=C(C)N=c2s/c(=C\c3ccc([N+](=O)[O-])o3)c(=O)n2C1c1ccc(SC)cc1 (stereo not given)	20% (inactive)
CCC(Oc1ccccc1)C(=O)Nc1cc(OC)c(Cl)cc1OC (stereo not given)	12% (inactive)
COc1ccc2nc(-c3ccccc3)c(-c3ccccc3)nc2c1	6% (inactive)
Cc1ccc2oc(-c3ccc(C)c(NC(=O)Cc4ccccc4)c3)nc2c1	18% (inactive)
O=C(Nc1cccc(-c2nc3cc(Cl)ccc3o2)c1)c1ccc2c(c1)OCCO2	9% (inactive)
COc1cccc(/C=C/c2nc3ccccc3c(=O)n2-c2cccc([N+](=O)[O-])c2)c1O	27% (inactive)
O=C1C(=O)N(CN2CCOCC2)c2ccc(Br)cc21	18% (inactive)

SMILES	inhibition
O=C1NC(=S)S/C1=C\c1ccc(N2CCCC2)cc1	54% (active)
Cc1cc(/C=C(\C#N)C(=O)Nc2ccc(F)cc2)c(C)n1-c1ccc2c(c1)OCO2	7% (inactive)
CCN1C(=O)/C(=C\c2cccc(O)c2)SC1=S	28% (inactive)
O=C(NC(=S)Nc1ccc2oc(-c3ccc(Cl)cc3)nc2c1)c1ccc(F)cc1	57% (active)
COc1cc2ccccc2cc1C(=O)Nc1sc2c(c1C(N)=O)CCCC2	59% (active)
Cc1c(CCNC(=O)c2ccccc2)c2ccccc2n1Cc1ccccc1	57% (active)
O=C(Nc1ccc2oc(-c3cccc(Br)c3)nc2c1)c1ccc(Cl)c([N+](=O)[O-])c1	13% (inactive)
CCOc1ccc(N(CC(=O)Nc2cccc(C)c2)S(C)(=O)=O)cc1	17% (inactive)
CCOC(=O)c1sc(NC(=O)C2CC3CCC2C3)c(C(=O)OCC)c1C (stereo not given)	10% (inactive)
O=C(CSc1nnnn1-c1ccccc1)Nc1ccc(C(=O)O)cc1	0% (inactive)
O=C(O)c1ccc(-n2c(/C=C\c3ccccc3)nc3ccccc3c2=O)cc1	7% (inactive)
O=C(CN(c1cccc(Cl)c1)S(=O)(=O)c1ccccc1)N1CCN(Cc2ccccc2)CC1	14% (inactive)
COc1ccc(/C=C/c2ccc3ccccc3n2)cc1	17% (inactive)
O=C(Nc1ccc(F)cc1F)c1cnn2c1NC(c1cccs1)CC2C(F)(F)F (stereo not given)	5% (inactive)
O=C(/C=C/c1ccco1)/C=C/c1ccc(-c2ccc(Cl)c(Cl)c2)o1	52% (active)
Cc1coc2cc3oc(=O)cc(C)c3cc12	7% (inactive)
O=C(NNC(=O)c1cccc(O)c1)c1ccc(Br)cc1	10% (inactive)
Cc1cccc(C(=O)NN=C2CCCCC2)c1	7% (inactive)
O=C(Nc1ccc(Cl)c(Cl)c1)OCCOc1ccccc1Cl	48% (inactive)
COc1ccc(OC)c(S(=O)(=O)n2nnc3ccccc32)c1	3% (inactive)
CC(=O)c1cccc(NC(=O)/C(=C\c2ccc(Br)cc2)NC(=O)c2ccc(C)cc2)c1	42% (inactive)
O=C(c1ccccc1)c1ccc(O)c(O)c1	60% (active)
O=C(COc1ccc([N+](=O)[O-])cc1)Nc1ccc2oc(-c3cccc(Cl)c3)nc2c1	9% (inactive)
Cc1ccc([N+](=O)[O-])cc1NC(=O)C1CC1	0% (inactive)
O=C(O)CCC(=O)NNC(=O)c1ccncc1	10% (inactive)

SMILES	inhibition
Cc1cc(/C=C2\C(=O)NC(=O)N(c3ccc(Br)cc3)C2=O)c(C)n1-c1cccnc1	2% (inactive)
CCc1ccc(C=NC23CN4CN(CN(C4)C2)C3)s1	5% (inactive)
Cc1ccc2c(c1)N(C(=O)c1ccccc1Br)C(C)(C)c1ssc(=S)c1-2	33% (inactive)
O=C1C(=Cc2ccc(I)o2)C(=O)c2ccccc21	9% (inactive)
CN(C)c1ccc(/C=C(\C#N)c2nc(-c3ccc4c(c3)OCO4)cs2)cc1	16% (inactive)
CCc1c(C)sc(NC(=O)C2CCCCC2C(=O)O)c1C#N (stereo not given)	75% (active)
COCCOC(=O)C1=C(C)NC(=O)NC1c1ccc(C)s1 (stereo not given)	8% (inactive)
CCc1ccccc1N1C(=O)/C(=C/c2ccc(N3CCCCC3)o2)C(=O)NC1=S	19% (inactive)
NC(=O)c1ccccc1NC(=O)c1cccc([N+](=O)[O-])c1	7% (inactive)
O=C1NC(=Nc2ccc(O)cc2)S/C1=C\c1ccc([N+](=O)[O-])cc1	4% (inactive)
O=C1NC(=S)N/C1=C\c1ccc(-c2cc([N+](=O)[O-])ccc2Br)o1	50% (active)
CCOc1cc(C(=O)Nc2ccc(NC(=O)c3cc4ccccc4o3)c(OC)c2)cc(OCC)c1OCC	11% (inactive)
Cc1cccc(N2C(=O)c3ccc(-c4nc5ccccc5c(=O)o4)cc3C2=O)c1	37% (inactive)
COc1ccc(CCNC(=O)C(=O)Nc2ccccc2)cc1	11% (inactive)
COc1ccc(-c2nnc(SCC(=O)c3cccc([N+](=O)[O-])c3)n2-c2ccc(C)cc2)cc1OC	19% (inactive)
CCC(C)c1ccc(NC(=S)NC(=O)c2ccc(OC)c(Br)c2)cc1 (stereo not given)	9% (inactive)
COc1ccccc1-c1c(C(F)(F)F)oc2c(CN(C)C)c(O)ccc2c1=O	24% (inactive)
COc1ccc(N2C(=O)C(=O)/C(=C(\O)c3ccc([N+](=O)[O-])cc3)C2c2ccc(Br)cc2)cc1 (stereo not given)	4% (inactive)
Cc1ccc(Cl)cc1NC(=O)/C(C#N)=C\c1ccc(I)o1	9% (inactive)
Cc1nc2cc(-c3ccc(I)cc3)[nH]n2c(=O)c1C	0% (inactive)
O=C(COc1ccc(Cl)cc1)Nc1ccc2oc(-c3ccccc3)nc2c1	16% (inactive)
COc1ccc(N(CC(=O)Nc2cccc(OC)c2)S(=O)(=O)c2ccc(C)cc2)cc1	16% (inactive)
Cc1ccc(S(=O)(=O)c2nc(N)sc2Cl)cc1	30% (inactive)
O=C(Cn1cc(/C=C2/C(=O)NC(=O)N(c3ccc(Cl)cc3)C2=O)c2ccccc21)Nc1ccccc1	11% (inactive)
O=C(CSc1nc2ccccc2s1)NNC(=S)Nc1ccc(Cl)cc1	65% (active)

SMILES	inhibition
CCOc1ccc(C(=O)Nc2cccc(NC(=O)c3ccccc3Cl)c2)cc1	8% (inactive)
Cc1cccc(OCCOC(=O)Nc2cccc(Cl)c2)c1	44% (inactive)
O=C1C=CC(=NS(=O)(=O)c2ccc(F)cc2)C=C1	43% (inactive)
O=C(Nc1ccc(-c2ccc(Cl)cc2)cc1)C1CC1	6% (inactive)
CCOc1cccc(N2C(=O)NC(=O)/C(=C\c3cn(CC(=O)OC)c4ccccc34)C2=O)c1	0% (inactive)
O=C(N/N=C/c1cccc(O)c1O)c1ccc(O)cc1	32% (inactive)
O=C1NC(=S)N(c2ccc(Cl)cc2)C(=O)/C1=C/c1ccc(N2CCCC2)o1	10% (inactive)
O=C1C(N2CCOCC2)=C/C(=N\S(=O)(=O)c2ccc(Cl)cc2)c2ccccc21	61% (active)
COc1ccccc1/C=C1/C(=O)N(c2ccc(Cl)c(Cl)c2)N=C1C	3% (inactive)
O=C1NC(=O)N(c2cccc3ccccc23)C(=O)/C1=C/c1ccc(O)c(O)c1	22% (inactive)
COc1cc(NC(=S)NC(=O)c2ccc(Cl)cc2)ccc1NC(=O)c1ccco1	42% (inactive)
CC(=O)Oc1ccc2c(=O)c(-c3nc4ccccc4[nH]3)c(C)oc2c1	3% (inactive)
CCCCCOC(=O)C1=C(C)NC(=O)NC1c1ccc(Br)cc1 (stereo not given)	20% (inactive)
CCCCN1C(=O)c2cccc3c(Cl)ccc1c23	44% (inactive)
Oc1ccc(Cl)cc1-c1cc(-c2ccc(Cl)cc2)n[nH]1	0% (inactive)
Cc1ccc(/C(N)=N/OC(=O)c2ccc(C)cc2Cl)cc1	10% (inactive)
Cc1ccccc1-c1nc2ccccc2c(=O)n1/N=C/c1c[nH]c2ccccc12	10% (inactive)
Cc1cc(=O)[nH]c(N/N=C/c2ccc(O)cc2)n1	2% (inactive)
CCOC(=O)c1cccc(Nc2ncnc3ccc(C)cc23)c1	0% (inactive)
CCc1ccc(N2C(=O)NC(=O)/C(=C\c3ccc(I)o3)C2=O)cc1	11% (inactive)
CC(C)NC(=O)C12CC3(C)CC(C)(CC(C)(C3)C1)C2	0% (inactive)
O=C1C(=O)N(c2nccs2)C(c2ccccc2F)/C1=C(/O)c1ccc(Cl)cc1 (stereo not given)	21% (inactive)
Cc1ccccc1/C=C(/C#N)c1ccc([N+](=O)[O-])cc1	42% (inactive)
Cc1cc2nc(-c3ccc(NC(=O)c4cccnc4)cc3O)oc2cc1C	12% (inactive)
Cc1onc(-c2ccccc2Cl)c1C(=O)N1CCN(c2ccccc2F)CC1	0% (inactive)
